Results from PubChem BioAssay AID1159580 (chemical genetic matrix, 2015).
About 2,000 (36%) of roughly 5,500 compounds were called active. Not shown: some 18% with an inconclusive outcome. Cut-off read from the data, not from the text of the source: active = normalized growth mostly below about 0.91 (no sharp cut-off); inconclusive = no clear call, values can overlap the other calls; inactive = mostly above about 0.92. The list shows a part of the results.

Assay: chemical genetic growth profiling, strain panel (AID 1159580);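 note: tested at 20 µM; growth read once vehicle control cultures reached saturation at 30 °C; 1 = growth at the plate median or of vehicle wells; lower values mean less growth of the strain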
Details: growth OD

Measured: normalized growth

CCCC(=O)Nc1ncnc2c1ncn2C1O[C@@H]2COP(=O)(O)O[C@H]2[C@H]1OC(=O)CCC (stereo not given in full)
inactive: S. cerevisiae deletion strains, locus YJR066W, strain TOR1, active compounds read low 0.97 | S. cerevisiae deletion strains, locus YKL009W, strain mrt4, active compounds read low 1.01 | S. cerevisiae deletion strains, locus YKL068W, active compounds read low 1.03 | S. cerevisiae deletion strains, locus YKL085W, strain MDH1 (second series), active compounds read low 1.01 | S. cerevisiae deletion strains, locus YKL085W, strain MDH1, active compounds read low 1.01 | S. cerevisiae deletion strains, locus YKL160W, strain elf1, active compounds read low 0.999 | S. cerevisiae deletion strains, locus YKL190W, strain CNB1, active compounds read low 1.01 | S. cerevisiae deletion strains, locus YKR001C, strain vps1, active compounds read low 1.04 | S. cerevisiae deletion strains, locus YKR026C, strain gcn3, active compounds read low 0.979 | S. cerevisiae deletion strains, locus YKR091W, strain srl3, active compounds read low 0.989 | S. cerevisiae deletion strains, locus YLL001W, strain dnm1, active compounds read low 0.967 | S. cerevisiae deletion strains, locus YLL026W, active compounds read low 0.985 | S. cerevisiae deletion strains, locus YLL041C, strain sdh2, active compounds read low 0.98 | S. cerevisiae deletion strains, locus YLR027C, strain aat2, active compounds read low 0.999 | S. cerevisiae deletion strains, locus YLR039C, strain RIC1, active compounds read low 1.02 | S. cerevisiae deletion strains, locus YLR058C, strain SHM2, active compounds read low 1.01 | S. cerevisiae deletion strains, locus YLR102C, strain apc9, active compounds read low 1.01 | S. cerevisiae deletion strains, locus YLR113W, strain HOG1, active compounds read low 1.01 | S. cerevisiae deletion strains, locus YLR221C, strain rsa3, active compounds read low 0.945 | S. cerevisiae deletion strains, locus YLR258W, strain gsy2, active compounds read low 0.965 | S. cerevisiae deletion strains, locus YLR262C, strain YPT6 (second series), active compounds read low 0.984 | S. cerevisiae deletion strains, locus YLR262C, strain YPT6, active compounds read low 1.04 | S. cerevisiae deletion strains, locus YLR268W, strain sec22, active compounds read low 1.03 | S. cerevisiae deletion strains, locus YLR320W, strain mms22, active compounds read low 0.949 | S. cerevisiae deletion strains, locus YLR330W, strain CHS5, active compounds read low 1.01 | S. cerevisiae deletion strains, locus YLR342W, strain FKS1 (second series), active compounds read low 1 | S. cerevisiae deletion strains, locus YLR342W, strain FKS1, active compounds read low 0.992 | S. cerevisiae deletion strains, locus YLR357W, strain rsc2, active compounds read low 1 | S. cerevisiae deletion strains, locus YLR370C, strain arc18, active compounds read low 0.952 | S. cerevisiae deletion strains, locus YLR371W, strain rom2, active compounds read low 1.02 | S. cerevisiae deletion strains, locus YLR384C, strain iki3, active compounds read low 0.976 | S. cerevisiae deletion strains, locus YLR418C, strain cdc73, active compounds read low 1.04 | S. cerevisiae deletion strains, locus YML016C, strain PPZ1, active compounds read low 1.01 | S. cerevisiae deletion strains, locus YML032C, strain rad52, active compounds read low 1.03 | S. cerevisiae deletion strains, locus YML120C, strain ndi1, active compounds read low 0.962 | S. cerevisiae deletion strains, locus YML124C, strain tub3, active compounds read low 1.01 | S. cerevisiae deletion strains, locus YMR058W, strain fet3, active compounds read low 0.986 | S. cerevisiae deletion strains, locus YMR078C, strain ctf18, active compounds read low 1.03 | S. cerevisiae deletion strains, locus YMR125W, strain sto1, active compounds read low 0.971 | S. cerevisiae deletion strains, locus YMR129W, active compounds read low 0.991 | S. cerevisiae deletion strains, locus YMR205C, strain PFK2, active compounds read low 0.98 | S. cerevisiae deletion strains, locus YMR223W, strain ubp8, active compounds read low 1.03 | S. cerevisiae deletion strains, locus YMR231W, strain pep5, active compounds read low 0.988 | S. cerevisiae deletion strains, locus YMR263W, strain SAP30, active compounds read low 1 | S. cerevisiae deletion strains, locus YMR307W, strain GAS1, active compounds read low 0.995 | S. cerevisiae deletion strains, locus YNL067W, strain RPL9B, active compounds read low 1 | S. cerevisiae deletion strains, locus YNL071W, strain lat1, active compounds read low 0.987 | S. cerevisiae deletion strains, locus YNL128W, strain TEP1, active compounds read low 1.02 | S. cerevisiae deletion strains, locus YNL153C, strain GIM3, active compounds read low 1 | S. cerevisiae deletion strains, locus YNL183C, strain NPR1, active compounds read low 0.969 | S. cerevisiae deletion strains, locus YNL209W, strain ssb2, active compounds read low 0.982 | S. cerevisiae deletion strains, locus YNL233W, strain BNI4, active compounds read low 0.999 | S. cerevisiae deletion strains, locus YNL248C, strain rpa49, active compounds read low 1.02 | S. cerevisiae deletion strains, locus YNL250W, strain rad50, active compounds read low 1.03 | S. cerevisiae deletion strains, locus YNL271C, strain bni1, active compounds read low 1.02 | S. cerevisiae deletion strains, locus YNL298W, strain CLA4, active compounds read low 1.02 | S. cerevisiae deletion strains, locus YNL307C, strain MCK1, active compounds read low 1.03 | S. cerevisiae deletion strains, locus YNL322C, strain KRE1 (second series), active compounds read low 0.975 | S. cerevisiae deletion strains, locus YNR049C, strain mso1, active compounds read low 0.981 | S. cerevisiae deletion strains, locus YNR052C, strain pop2, active compounds read low 1.02 | S. cerevisiae deletion strains, locus YOL006C, strain TOP1, active compounds read low 1.03 | S. cerevisiae deletion strains, locus YOL012C, strain htz1 0.919 | S. cerevisiae deletion strains, locus YOL147C, strain pex11, active compounds read low 1.02 | S. cerevisiae deletion strains, locus YOR001W, strain rrp6, active compounds read low 1.02 | S. cerevisiae deletion strains, locus YOR061W, strain CKA2, active compounds read low 1.02 | S. cerevisiae deletion strains, locus YOR069W, strain VPS5, active compounds read low 1 | S. cerevisiae deletion strains, locus YOR070C, strain gyp1, active compounds read low 0.988 | S. cerevisiae deletion strains, locus YOR080W, strain dia2, active compounds read low 0.983 | S. cerevisiae deletion strains, locus YOR083W, strain WHI5, active compounds read low 0.986 | S. cerevisiae deletion strains, locus YOR106W, strain vam3, active compounds read low 0.982 | S. cerevisiae deletion strains, locus YOR136W, strain idh2, active compounds read low 1.02 | S. cerevisiae deletion strains, locus YOR144C, strain elg1, active compounds read low 1.02 | S. cerevisiae deletion strains, locus YOR184W, strain ser1, active compounds read low 1.02 | S. cerevisiae deletion strains, locus YOR231W, strain MKK1, active compounds read low 1.03 | S. cerevisiae deletion strains, locus YOR265W, strain rbl2, active compounds read low 0.978 | S. cerevisiae deletion strains, locus YOR270C, strain vph1, active compounds read low 0.983 | S. cerevisiae deletion strains, locus YOR290C, strain snf2, active compounds read low 0.961 | S. cerevisiae deletion strains, locus YOR316C, strain cot1, active compounds read low 1.02 | S. cerevisiae deletion strains, locus YPL051W, strain arl3, active compounds read low 0.997 | S. cerevisiae deletion strains, locus YPL078C, strain atp4, active compounds read low 0.99 | S. cerevisiae deletion strains, locus YPL106C, strain sse1, active compounds read low 0.941 | S. cerevisiae deletion strains, locus YPL240C, strain hsp82, active compounds read low 0.994 | S. cerevisiae deletion strains, locus YPL241C, strain CIN2, active compounds read low 1.01 | S. cerevisiae deletion strains, locus YPL256C, strain CLN2, active compounds read low 1.06 | S. cerevisiae deletion strains, locus YPR119W, strain clb2, active compounds read low 1.02 | S. cerevisiae deletion strains, locus YPR141C, strain kar3, active compounds read low 1.01 | S. cerevisiae deletion strains, locus YPR163C, strain tif3, active compounds read low 1.03 | S. cerevisiae deletion strains, locus YPR167C, strain met16, active compounds read low 1.01 | S. cerevisiae deletion strains, strain wtn01, active compounds read low 1.02 | S. cerevisiae strains, strain wild type, active compounds read low 1.01
